Measurements: the supplement of paper PMC12669032

Experiments:
Assay in all cases: growth AUC relative to DMSO control (median of replicates) (fraction); higher = more growth (less inhibition), active = hit call of the paper
Settings in all cases: 20 µM; 24 h;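 active = AUC reduced over 20% with Padj below 0.05 in at least 2 of 3 replicates; inactive = otherwise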
Akkermansia muciniphila = system: Akkermansia muciniphila
In short: (§1)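 In round-bottom 96-well plates sealed with pierced gas-permeable seals, gut bacterial monocultures in mGAM were grown anaerobically at 37 °C from OD600 0.05 with 20 µM compound (1% DMSO). OD600 readings were taken hourly for 24 h, and the minimum OD was set to 0. Area under the growth curve was then normalised to the plate median of solvent-only wells, or to row and column medians on the industrial chemical plate. The value given is the median of three biological replicates grown on separate days.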

Bacteroides caccae = system: Bacteroides caccae
In short: as §1

Bacteroides clarus = system: Bacteroides clarus
In short: as §1

Bacteroides dorei = system: Bacteroides dorei
In short: as §1

Bacteroides stercoris = system: Bacteroides stercoris
In short: as §1

[1] = system: Bacteroides thetaiotaomicron
In short: as §1

Bacteroides uniformis = system: Bacteroides uniformis
In short: as §1

[2] = system: Bifidobacterium longum subsp. longum
In short: as §1

Clostridium difficile = system: Clostridium difficile
In short: as §1

Collinsella aerofaciens = system: Collinsella aerofaciens
In short: as §1

Measured: growth AUC

ClC1=C(Cl)C2(Cl)C(CBr)CC1(Cl)C2(Cl)Cl (stereo not given)
inactive: Akkermansia muciniphila 1.02 | Bacteroides caccae 1.04 | Bacteroides clarus 1.02 | Bacteroides dorei 0.999 | Bacteroides stercoris 1.02 | [1] 1.01 | Bacteroides uniformis 0.982 | [2] 1.01 | Clostridium difficile 0.985 | Collinsella aerofaciens 0.957

CC1CNC(=S)N1 (stereo not given)
inactive: Akkermansia muciniphila 1 | Bacteroides caccae 1.03 | Bacteroides clarus 1.03 | Bacteroides dorei 1.04 | Bacteroides stercoris 1.09 | [1] 1 | Bacteroides uniformis 1 | [2] 1.01 | Clostridium difficile 1.06 | Collinsella aerofaciens 1.04

O=c1c2cc(F)ccc2nc(-n2cncn2)n1-c1ccc(Cl)cc1Cl
inactive: Akkermansia muciniphila 0.855 | Bacteroides caccae 0.976 | Bacteroides clarus 0.979 | Bacteroides dorei 1.05 | Bacteroides stercoris 1 | [1] 0.925 | Bacteroides uniformis 0.937 | [2] 0.791 | Clostridium difficile 1.12 | Collinsella aerofaciens 1.07

Clc1nc(Cl)nc(Nc2ccccc2Cl)n1
inactive: Akkermansia muciniphila 1.04 | Bacteroides caccae 1.02 | Bacteroides clarus 0.962 | Bacteroides dorei 1.02 | Bacteroides stercoris 1.07 | [1] 0.995 | Bacteroides uniformis 0.997 | [2] 1.01 | Clostridium difficile 1.03 | Collinsella aerofaciens 1.01

O=[N+]([O-])C(Br)(CO)CO
inactive: Akkermansia muciniphila 0.966 | Bacteroides caccae 0.987 | Bacteroides clarus 1.01 | Bacteroides dorei 1.03 | Bacteroides stercoris 1.01 | [1] 0.962 | Bacteroides uniformis 0.976 | [2] 0.991 | Clostridium difficile 0.996 | Collinsella aerofaciens 1.01

CC1(C)OC(c2ccco2)CN1C(=O)C(Cl)Cl (stereo not given)
inactive: Akkermansia muciniphila 0.918 | Bacteroides caccae 1 | Bacteroides clarus 0.942 | Bacteroides dorei 1 | Bacteroides stercoris 1.03 | [1] 0.992 | Bacteroides uniformis 1.02 | [2] 1.03 | Clostridium difficile 0.956 | Collinsella aerofaciens 1.02

CC(C)(C)C(O)C(Oc1ccc(Cl)cc1)n1cncn1 (stereo not given)
inactive: Akkermansia muciniphila 0.947 | Bacteroides caccae 0.985 | Bacteroides clarus 0.996 | Bacteroides dorei 1 | Bacteroides stercoris 1.17 | [1] 0.986 | Bacteroides uniformis 1.04 | [2] 0.943 | Clostridium difficile 1.08 | Collinsella aerofaciens 1.03

C=CCOC(=O)C(C)(C)OC(=O)c1cc(-n2c(=O)cc(C(F)(F)F)n(C)c2=O)ccc1Cl
inactive: Akkermansia muciniphila 1.14 | Bacteroides caccae 0.949 | Bacteroides clarus 1.01 | Bacteroides dorei 0.969 | Bacteroides stercoris 1.09 | [1] 0.974 | Bacteroides uniformis 0.975 | [2] 0.96 | Clostridium difficile 0.964 | Collinsella aerofaciens 0.961

CC(C)=CC1C(C(=O)OC(C#N)c2cccc(Oc3ccccc3)c2)C1(C)C (mixture of isomers)
inactive: Akkermansia muciniphila 0.826 | Bacteroides caccae 0.964 | Bacteroides clarus 0.994 | Bacteroides dorei 0.989 | Bacteroides stercoris 1.11 | [1] 1.01 | Bacteroides uniformis 1.06 | [2] 0.914 | Clostridium difficile 1 | Collinsella aerofaciens 0.935

CC(C)Nc1nc(Cl)nc(NC(C)C)n1
inactive: Akkermansia muciniphila 0.954 | Bacteroides caccae 0.825 | Bacteroides clarus 0.989 | Bacteroides dorei 0.965 | Bacteroides stercoris 1.14 | [1] 0.96 | Bacteroides uniformis 1.02 | [2] 1.07 | Clostridium difficile 0.986 | Collinsella aerofaciens 0.961

CCC(C)c1cc([N+](=O)[O-])cc([N+](=O)[O-])c1OC(=O)C=C(C)C (stereo not given)
active: Bacteroides clarus 0.74 | Bacteroides stercoris 0.473 | Bacteroides uniformis 0.479
inactive: Akkermansia muciniphila 1.15 | Bacteroides caccae 0.986 | Bacteroides dorei 0.801 | [1] 0.802 | [2] 0.879 | Clostridium difficile 0.989 | Collinsella aerofaciens 0.956

Oc1ccccc1Cl
inactive: Akkermansia muciniphila 0.985 | Bacteroides caccae 1.01 | Bacteroides clarus 0.993 | Bacteroides dorei 1.01 | Bacteroides stercoris 1.05 | [1] 0.983 | Bacteroides uniformis 0.988 | [2] 0.99 | Clostridium difficile 0.995 | Collinsella aerofaciens 1

CNC(=O)N(C)c1nnc(C(C)(C)C)s1
inactive: Akkermansia muciniphila 0.742 | Bacteroides caccae 1.02 | Bacteroides clarus 0.97 | Bacteroides dorei 1.05 | Bacteroides stercoris 1 | [1] 0.993 | Bacteroides uniformis 1.01 | [2] 0.925 | Clostridium difficile 1 | Collinsella aerofaciens 1.04

ClC1=C(Cl)C2(Cl)C3C(Cl)C=CC3C1(Cl)C2(Cl)Cl (stereo not given)
inactive: Akkermansia muciniphila 1.1 | Bacteroides caccae 1.01 | Bacteroides clarus 1.01 | Bacteroides dorei 0.958 | Bacteroides stercoris 1.08 | [1] 0.99 | Bacteroides uniformis 0.983 | [2] 0.932 | Clostridium difficile 0.963 | Collinsella aerofaciens 0.951

C1CCC(NC2CCCCC2)CC1.O=NO
inactive: Akkermansia muciniphila 0.874 | Bacteroides caccae 0.983 | Bacteroides clarus 0.991 | Bacteroides dorei 0.991 | Bacteroides stercoris 0.831 | [1] 0.984 | Bacteroides uniformis 0.943 | [2] 0.967 | Clostridium difficile 1.01 | Collinsella aerofaciens 1.08

CNC(=O)O/N=C/C(C)(C)SC
inactive: Akkermansia muciniphila 0.909 | Bacteroides caccae 1.03 | Bacteroides clarus 0.993 | Bacteroides dorei 1.03 | Bacteroides stercoris 0.943 | [1] 0.987 | Bacteroides uniformis 1.01 | [2] 0.957 | Clostridium difficile 0.979 | Collinsella aerofaciens 1.04

C=CC(N)=O
inactive: Akkermansia muciniphila 1.01 | Bacteroides caccae 0.985 | Bacteroides clarus 1 | Bacteroides dorei 0.963 | Bacteroides stercoris 0.983 | [1] 0.99 | Bacteroides uniformis 1.01 | [2] 0.875 | Clostridium difficile 1.01 | Collinsella aerofaciens 1.01

O=C(NC(=O)c1c(F)cccc1F)Nc1ccc(CO/N=C(\c2ccc(Cl)cc2)C2CC2)cc1
inactive: Akkermansia muciniphila 1.02 | Bacteroides caccae 0.994 | Bacteroides clarus 0.955 | Bacteroides dorei 1.01 | Bacteroides stercoris 0.981 | [1] 0.996 | Bacteroides uniformis 0.983 | [2] 0.959 | Clostridium difficile 0.983 | Collinsella aerofaciens 0.963

COC(=O)C(Cl)Cl
inactive: Akkermansia muciniphila 1 | Bacteroides caccae 0.968 | Bacteroides clarus 0.992 | Bacteroides dorei 1 | Bacteroides stercoris 1.06 | [1] 1.02 | Bacteroides uniformis 0.971 | [2] 0.957 | Clostridium difficile 0.997 | Collinsella aerofaciens 0.991

CC(C)OC(=O)Nc1cccc(Cl)c1
inactive: Akkermansia muciniphila 1.06 | Bacteroides caccae 0.915 | Bacteroides clarus 0.985 | Bacteroides dorei 0.948 | Bacteroides stercoris 1.04 | [1] 1.02 | Bacteroides uniformis 0.984 | [2] 0.981 | Clostridium difficile 1.01 | Collinsella aerofaciens 0.963

C[C@H]1[C@H](c2ccc(Cl)cc2)SC(=O)N1C(=O)NC1CCCCC1
inactive: Akkermansia muciniphila 0.988 | Bacteroides caccae 0.91 | Bacteroides clarus 0.965 | Bacteroides dorei 0.945 | Bacteroides stercoris 1.13 | [1] 0.952 | Bacteroides uniformis 0.943 | [2] 0.923 | Clostridium difficile 0.987 | Collinsella aerofaciens 0.928

CCOP(=S)(OCC)Oc1cnc2ccccc2n1
inactive: Akkermansia muciniphila 0.881 | Bacteroides caccae 0.925 | Bacteroides clarus 0.94 | Bacteroides dorei 0.993 | Bacteroides stercoris 0.934 | [1] 0.895 | Bacteroides uniformis 0.867 | [2] 0.987 | Clostridium difficile 0.988 | Collinsella aerofaciens 0.992

CCCSP(=O)(OCC)Oc1ccc(Br)cc1Cl (stereo not given)
inactive: Akkermansia muciniphila 0.944 | Bacteroides caccae 0.864 | Bacteroides clarus 0.95 | Bacteroides dorei 0.985 | Bacteroides stercoris 1.17 | [1] 0.901 | Bacteroides uniformis 0.881 | [2] 1.06 | Clostridium difficile 1.03 | Collinsella aerofaciens 0.972

Cc1cc(Cl)ccc1O[C@H](C)C(=O)O
inactive: Akkermansia muciniphila 1.04 | Bacteroides caccae 0.841 | Bacteroides clarus 1 | Bacteroides dorei 0.982 | Bacteroides stercoris 1.15 | [1] 0.991 | Bacteroides uniformis 0.958 | [2] 1.01 | Clostridium difficile 0.972 | Collinsella aerofaciens 0.968

CC(=O)CC(c1ccco1)c1c(O)c2ccccc2oc1=O (stereo not given)
inactive: Akkermansia muciniphila 0.866 | Bacteroides caccae 1.01 | Bacteroides clarus 0.957 | Bacteroides dorei 1 | Bacteroides stercoris 1 | [1] 0.98 | Bacteroides uniformis 0.968 | [2] 0.95 | Clostridium difficile 1.02 | Collinsella aerofaciens 0.967

CCCN(CC)CC1COC2(CCC(C(C)(C)C)CC2)O1 (stereo not given)
inactive: Akkermansia muciniphila 0.871 | Bacteroides caccae 0.99 | Bacteroides clarus 0.952 | Bacteroides dorei 1.07 | Bacteroides stercoris 0.87 | [1] 1.02 | Bacteroides uniformis 1.04 | [2] 0.79 | Clostridium difficile 0.985 | Collinsella aerofaciens 0.981

CCCN(CCCl)c1c([N+](=O)[O-])cc(C(F)(F)F)cc1[N+](=O)[O-]
inactive: Akkermansia muciniphila 1.01 | Bacteroides caccae 0.977 | Bacteroides clarus 0.95 | Bacteroides dorei 0.94 | Bacteroides stercoris 0.93 | [1] 0.918 | Bacteroides uniformis 0.927 | [2] 1.07 | Clostridium difficile 0.995 | Collinsella aerofaciens 0.961

CC(C)(C)C(=O)C(Oc1ccc(Cl)cc1)n1cncn1 (stereo not given)
inactive: Akkermansia muciniphila 1.04 | Bacteroides caccae 0.993 | Bacteroides clarus 1 | Bacteroides dorei 1.01 | Bacteroides stercoris 1.1 | [1] 0.999 | Bacteroides uniformis 0.978 | [2] 1.02 | Clostridium difficile 1.03 | Collinsella aerofaciens 1.01
